Inconclusive results are not listed. A call without a number means that no potency is given here. Active and inactive are the calls of the source. The call rests on the fitted dose curve; in most records, active means well fitted curve in the direction sought with a large enough effect; inconclusive means small, poorly fitted or top-dose-only effect, or another doubt; inactive means no such curve, though single readings can be large; an effect the other way counts as inactive or inconclusive.
How the values were obtained:
[1] = Quantitative High-Throughput drug screen in 47 multiple myeloma cell lines against the NCATS MIPE library collection: KMM1_JCRB cell viability assay (AID 1918960); further: nearly all actives have a fitted effect of over 30% in size; further: potency means the concentration at half of the fitted maximal effect
Procedure, shortened: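 ATP readout (CellTiter-Glo), 48 h drug incubation, 37 °C/5% CO2, 500 cells per well; normalisation to DMSO (100%) and media-only (0%) controls.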

[2] = Quantitative High-Throughput drug screen in 47 multiple myeloma cell lines against the NCATS MIPE library collection: KHM11_PLB cell viability assay (AID 1918962); further: nearly all actives have a fitted effect of over 35% in size; further: potency means the concentration at half of the fitted maximal effect
Procedure, shortened: (§1)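 Inhibition of cell viability is measured here. Each line was plated at 500 cells per well, treated with MIPE 4.0 drugs, kept 48 hours at 37C, then assayed for ATP content by CellTiter-Glo luminescence.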

[3] = Quantitative High-Throughput drug screen in 47 multiple myeloma cell lines against the NCATS MIPE library collection: JIM3_ECACC cell viability assay (AID 1918963; further: nearly all actives have a fitted effect of over 35% in size; further: potency means the concentration at half of the fitted maximal effect)
Procedure, shortened: as §1

[4] = Quantitative High-Throughput drug screen in 47 multiple myeloma cell lines against the NCATS MIPE library collection: INA6_PLB cell viability assay (AID 1918965; further: nearly all actives have a fitted effect of over 55% in size; further: potency means the concentration at half of the fitted maximal effect)
Procedure, shortened: (§2)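 qHTS of the MIPE 4.0 collection: 500 myeloma cells/well, 48 h drug exposure at 37C in 5% CO2, then CellTiter-Glo for 5 min at room temperature before luminescence reading.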

[5] = Quantitative High-Throughput drug screen in 47 multiple myeloma cell lines against the NCATS MIPE library collection: JJN3_DSMZ cell viability assay (AID 1918966; further: nearly all actives have a fitted effect of over 50% in size; further: potency means the concentration at half of the fitted maximal effect)
Procedure, shortened: (§3)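 Myeloma cells (500 per well) were exposed to MIPE 4.0 compounds by pin transfer and incubated 48 hours at 37C, 5% CO2. Viability was read as ATP by CellTiter-Glo luminescence, normalised to DMSO (100%) and media-only (0%) wells.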

[6] = Quantitative High-Throughput drug screen in 47 multiple myeloma cell lines against the NCATS MIPE library collection: Karpas25_ECACC cell viability assay (AID 1918968; further: nearly all actives have a fitted effect of over 35% in size; further: potency means the concentration at half of the fitted maximal effect)
Procedure, shortened: as §3

[7] = Quantitative High-Throughput drug screen in 47 multiple myeloma cell lines against the NCATS MIPE library collection: KMS27_JCRB cell viability assay (AID 1918970); further: nearly all actives have a fitted effect of over 30% in size; further: potency means the concentration at half of the fitted maximal effect
Procedure, shortened: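 CellTiter-Glo luminescence after 48 h drug exposure at 37 °C; 500 cells/well, 1536-well format, pin-tool compound addition; DMSO = 100%, media-only = 0% viability.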

[8] = Quantitative High-Throughput drug screen in 47 multiple myeloma cell lines against the NCATS MIPE library collection: JIM1_ECACC cell viability assay (AID 1918964; further: potency means the concentration at half of the fitted maximal effect)
Procedure, shortened: as §3

[9] = Quantitative High-Throughput drug screen in 47 multiple myeloma cell lines against the NCATS MIPE library collection: KMS12BM_JCRB cell viability assay (AID 1918971); further: nearly all actives have a fitted effect of over 35% in size; further: potency means the concentration at half of the fitted maximal effect
Procedure, shortened: (§4)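 We plated 500 myeloma cells per well, pinned in MIPE 4.0 compounds, and incubated for 48 hours at 37C. ATP was then quantified with CellTiter-Glo, with DMSO and media-only wells defining 100% and 0%.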

[10] = Quantitative High-Throughput drug screen in 47 multiple myeloma cell lines against the NCATS MIPE library collection: KMS12PE_JCRB cell viability assay (AID 1918972); further: nearly all actives have a fitted effect of over 30% in size; further: potency means the concentration at half of the fitted maximal effect
Procedure, shortened: as §2

[11] = Quantitative High-Throughput drug screen in 47 multiple myeloma cell lines against the NCATS MIPE library collection: MMM1_PLB cell viability assay (AID 1918976)
Procedure, shortened: (§5)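 Viability after 48 h drug exposure was measured as ATP-dependent luminescence. Cells, 500 per well, sat at 37 °C under 5% CO2; DMSO wells set 100%, media-only wells 0%.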

[12] = Quantitative High-Throughput drug screen in 47 multiple myeloma cell lines against the NCATS MIPE library collection: MOLP8_DSMZ cell viability assay (AID 1918977); further: nearly all actives have a fitted effect of over 45% in size; further: potency means the concentration at half of the fitted maximal effect
Procedure, shortened: as §5

[13] = Quantitative High-Throughput drug screen in 47 multiple myeloma cell lines against the NCATS MIPE library collection: NCIH929_DSMZ cell viability assay (AID 1918978); further: nearly all actives have a fitted effect of over 35% in size; further: potency means the concentration at half of the fitted maximal effect
Procedure, shortened: as §5

[14] = Quantitative High-Throughput drug screen in 47 multiple myeloma cell lines against the NCATS MIPE library collection: KMS20_JCRB cell viability assay (AID 1918973); further: nearly all actives have a fitted effect of over 45% in size; further: potency means the concentration at half of the fitted maximal effect
Procedure, shortened: as §3

[15] = Quantitative High-Throughput drug screen in 47 multiple myeloma cell lines against the NCATS MIPE library collection: KMS26_JCRB cell viability assay (AID 1918975); further: nearly all actives have a fitted effect of over 45% in size; further: potency means the concentration at half of the fitted maximal effect
Procedure, shortened: as §4

[16] = Quantitative High-Throughput drug screen in 47 multiple myeloma cell lines against the NCATS MIPE library collection: MM1S_ATCC cell viability assay (AID 1918980); further: nearly all actives have a fitted effect of over 45% in size; further: potency means the concentration at half of the fitted maximal effect
Procedure, shortened: as §5

[17] = Quantitative High-Throughput drug screen in 47 multiple myeloma cell lines against the NCATS MIPE library collection: MM1R_ATCC cell viability assay (AID 1918981); further: nearly all actives have a fitted effect of over 35% in size; further: potency means the concentration at half of the fitted maximal effect
Procedure, shortened: as §5

[18] = Quantitative High-Throughput drug screen in 47 multiple myeloma cell lines against the NCATS MIPE library collection: H1112_PLB cell viability assay (AID 1918967; further: nearly all actives have a fitted effect of over 30% in size; further: potency means the concentration at half of the fitted maximal effect)
Procedure, shortened: as §3

[19] = Quantitative High-Throughput drug screen in 47 multiple myeloma cell lines against the NCATS MIPE library collection: OCIMY1_PLB cell viability assay (AID 1918979); further: nearly all actives have a fitted effect of over 35% in size
Procedure, shortened: as §5

[20] = Quantitative High-Throughput drug screen in 47 multiple myeloma cell lines against the NCATS MIPE library collection: Karpas417_ECACC cell viability assay (AID 1918961); conditions: Karpas417 myeloma viability, CellTiter-Glo ATP luminescence, 48 h; viability (% of DMSO): at 45.8 µM (top of the series); further: potency means the concentration at half of the fitted maximal effect
Procedure, shortened: as §2

Compound	Potency [1]	Potency [2]	Potency [3]	Potency [4]	Potency [5]	Potency [6]	Potency [7]	Potency [8]	Potency [9]	Potency [10]	Potency [11]	Potency [12]	Potency [13]	Potency [14]	Potency [15]	Potency [16]	Potency [17]	Potency [18]	Potency [19]	Potency [20]
CCn1cc(C(=O)O)c(=O)c2cc(F)c(N3CCNCC3)nc21	inactive	inactive	inactive	inactive	inactive	inactive	inactive													
COc1ccc2c(c1)c(CC(=O)OCC(=O)O)c(C)n2C(=O)c1ccc(Cl)cc1	inactive		inactive	inactive	inactive			inactive	inactive	inactive	4.18 µM (active)	inactive	inactive							
CC(C)(C)C(=O)OCOP(=O)(COCCn1cnc2c(N)ncnc21)OCOC(=O)C(C)(C)C	11.8 µM (active)	0.935 µM (active)	2.64 µM (active)	0.743 µM (active)	0.526 µM (active)		0.469 µM (active)	2.64 µM (active)	0.935 µM (active)				0.209 µM (active)	2.64 µM (active)	6.62 µM (active)	2.09 µM (active)	0.332 µM (active)			
N[C@@H](C(=O)N[C@@H]1C(=O)N2C(C(=O)O)=C(Cl)CS[C@H]12)c1ccccc1	inactive	inactive	inactive	inactive	inactive		inactive	inactive				inactive	inactive		inactive	inactive		inactive		
OCc1ccc(-c2nn(Cc3ccccc3)c3ccccc23)o1	inactive	2.64 µM (active)	inactive			9.35 µM (active)	inactive		10.5 µM (active)				14.8 µM (active)			4.18 µM (active)	8.33 µM (active)			
CCCc1cc(C(N)=S)ccn1	inactive	inactive	inactive	inactive	inactive	inactive	inactive	inactive	inactive			inactive	inactive	inactive			inactive			
CN(CCOc1ccc(CC2SC(=O)NC2=O)cc1)c1ccccn1 (stereo not given)	inactive	inactive	inactive	inactive			inactive					inactive	inactive			16.6 µM (active)		inactive	inactive	
CCOCC(O)COc1ccc(NC(=O)CC[S+](C)C)cc1 (stereo not given)	inactive	inactive	inactive		inactive		inactive		inactive			inactive	inactive					inactive		
CNNCc1ccc(C(=O)NC(C)C)cc1	2.96 µM (active)	inactive	inactive		inactive	5.26 µM (active)	inactive	inactive	4.69 µM (active)	inactive	8.33 µM (active)		inactive		18.7 µM (active)		11.8 µM (active)	inactive	inactive	
Cc1cccc(Nc2ccncc2S(=O)(=O)NC(=O)NC(C)C)c1	inactive	inactive	inactive		20.9 µM (active)	inactive	inactive	inactive	16.6 µM (active)	inactive	20.9 µM (active)		inactive			inactive		inactive	inactive	
CO[C@@]12[C@H](COC(N)=O)C3=C(C(=O)C(C)=C(N)C3=O)N1C[C@@H]1N[C@@H]12	inactive	33.2 µM (active)	26.4 µM (active)	20.9 µM (active)	26.4 µM (active)				23.5 µM (active)			23.5 µM (active)	26.4 µM (active)		23.5 µM (active)	0.264 µM (active)				
O[C@@H](CNC[C@H](O)[C@H]1CCc2cc(F)ccc2O1)[C@@H]1CCc2cc(F)ccc2O1	16.6 µM (active)	26.4 µM (active)	23.5 µM (active)	20.9 µM (active)					23.5 µM (active)				23.5 µM (active)		26.4 µM (active)	20.9 µM (active)	26.4 µM (active)			
Nc1[nH]c(=O)ncc1F	inactive		inactive		inactive		inactive	inactive	inactive			inactive	inactive				inactive		inactive	
COC(=O)Nc1nc2ccc(S(=O)c3ccccc3)cc2[nH]1 (stereo not given)	inactive		20.9 µM (active)	18.7 µM (active)		16.6 µM (active)									inactive					
CC(=O)[C@H]1CC[C@H]2[C@@H]3CCC4=CC(=O)CC[C@]4(C)[C@H]3CC[C@]12C	inactive			16.6 µM (active)									inactive			3.72 µM (active)				
CC[C@H](C)C(=O)O[C@H]1C[C@@H](C)C=C2C=C[C@H](C)[C@H](CC[C@@H]3C[C@@H](O)CC(=O)O3)[C@H]21	inactive			18.7 µM (active)			inactive			inactive						16.6 µM (active)	16.6 µM (active)			
COc1c(N2CCNC(C)C2)c(F)cc2c(=O)c(C(=O)O)cn(C3CC3)c12 (stereo not given)		inactive	inactive		inactive		inactive					inactive				inactive		inactive	inactive	inactive
O=S(=O)(O)CCS	inactive			inactive			16.6 µM (active)					inactive	inactive	inactive		inactive		inactive	inactive	
COc1cc(NS(=O)(=O)c2ccc(N)cc2)nc(OC)n1	inactive		inactive	inactive	inactive	inactive	inactive		inactive	inactive		inactive	inactive		inactive		inactive		inactive	
CCCOc1ccc(C(=O)OCCN(CC)CC)cc1N	inactive		inactive	inactive	inactive		inactive			inactive		inactive	inactive	inactive	inactive		inactive	inactive	inactive	
CN1CCN(c2c(F)cc3c(=O)c(C(=O)O)cn4c3c2OCN4C)CC1	inactive		inactive	inactive	inactive	inactive	inactive					inactive	inactive			inactive	inactive			
C[C@@H]1CN(c2c(F)c(N)c3c(=O)c(C(=O)O)cn(C4CC4)c3c2F)C[C@H](C)N1	inactive		inactive	inactive				inactive	inactive			inactive	inactive			inactive				
Cc1nnc(C(=O)NC(C)(C)c2nc(C(=O)NCc3ccc(F)cc3)c(O)c(=O)n2C)o1	inactive		inactive	inactive		inactive			inactive		7.43 µM (active)	inactive	inactive			inactive	inactive	inactive		
COc1cc2ncnc(Nc3cccc(Cl)c3)c2cc1OC	20.9 µM (active)				33.2 µM (active)	20.9 µM (active)	29.6 µM (active)		26.4 µM (active)	20.9 µM (active)		20.9 µM (active)			23.5 µM (active)	0.0743 µM (active)				
CCOc1cc(N)c(Cl)cc1C(=O)NCC1CN(Cc2ccc(F)cc2)CCO1 (stereo not given)	inactive		inactive		inactive		inactive					inactive	inactive				inactive	inactive	inactive	
O=c1cc(O)c(Cl)c[nH]1		inactive	inactive			inactive	1.66 µM (active)	6.62 µM (active)				inactive	inactive			3.72 µM (active)		inactive		1.18 µM (active)
CCN[C@H]1C[C@H](C)S(=O)(=O)c2sc(S(N)(=O)=O)cc21	inactive		inactive	inactive		inactive	inactive	inactive	inactive			inactive	inactive	inactive	inactive			inactive	inactive	
C[C@@H]1C[C@H]2[C@@H]3CCC4=CC(=O)C=C[C@]4(C)[C@@]3(Cl)[C@@H](O)C[C@]2(C)[C@@]1(OC(=O)c1ccco1)C(=O)CCl		9.35 µM (active)	9.35 µM (active)	2.96 µM (active)	2.35 µM (active)		10.5 µM (active)	7.43 µM (active)	18.7 µM (active)	4.69 µM (active)	18.7 µM (active)		3.32 µM (active)		14.8 µM (active)		16.6 µM (active)	5.26 µM (active)		8.33 µM (active)
CC1(C)[C@H](C(=O)O)N2C(=O)C[C@H]2S1(=O)=O	inactive		inactive	inactive		inactive		inactive	inactive	inactive			inactive		inactive	26.4 µM (active)	inactive			

Source: PubChem BioAssay (NCATS)
